Measured values taken from PubChem BioAssay.
The source made the active and inactive calls.

What was measured:
[1] = E. coli DRC41 culture turbidity changes, primary screen, E. coli filamentation inducer project, strain DRC41, OD650, 48 h (AID 1152);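 note: E. coli MC1000 strain DRC41 lacking acrAB efflux pump and sulA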; details: E. coli DRC41 (acrAB sulA), higher = more signal, called active from +8 up or from −8 down
[2] = small-molecule binders of probe aLefty1, primary screen, biochemical, small-molecule microarray, 635/667 nm fluorescence (AID 1153); details: higher = more signal;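 note: score merges spot fluorescence with signal-to-noise ratio from the scanned slide images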
[3] = PSAC antagonists in infected red cells, primary screen, cell-based, P. falciparum Indochina, OD700, 1 h (AID 1154); details: P. falciparum Indochina infected RBC osmotic lysis, higher = more signal, called active from +8 up or from −8 down
[4] = PSAC antagonists in infected red cells, primary screen, cell-based, P. falciparum Indochina, OD700, 2 h (AID 1155);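 note: lysis reports solute entry through the parasite surface anion channel PSAC; channel blockers reduce lysis of infected cells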; details: P. falciparum Indochina infected erythrocytes, osmotic lysis OD700; higher = more signal, called active from +8 up or from −8 down
[5] = osmotic lysis modulators in infected erythrocytes, primary screen, PSAC antagonist project, cell-based, P. falciparum Indochina, OD700, 3 h (AID 1156); details: higher = more signal, called active from +8 up or from −8 down
[6] = PSAC antagonists in infected red cells, primary screen, cell-based, P. falciparum Indochina, OD700, 18 h (AID 1157); details: P. falciparum Indochina infected erythrocytes, osmotic lysis OD700, 18 h; higher = more signal, called active from +8 up or from −8 down
[7] = modulators of S6 phosphorylation in cells, primary screen, cell-based, A549, cytoblot, luminescence, serum-stimulated (AID 1158); details: A549 phospho-S6 cytoblot, 5 h, higher = more signal;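 note: serum-stimulated A549 lung adenocarcinoma cells; signal is phosphorylated S6 detected by cytoblot immunostaining with HRP secondary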
[8] = target: NADPH oxidase 2 (Homo sapiens) (UniProt P04839); assay: NOX2-dependent H2O2 signal modulators, primary screen, NOX inhibitor project, cell-based, HEK293-NOX2, PMA-stimulated, Amplex Red fluorescence (AID 1159); details: 45 min, higher = more signal, called active from +8 up or from −8 down; note: test concentration not given here
NADPH oxidase 2 (Homo sapiens), sequence (P04839 whole entry, looked up): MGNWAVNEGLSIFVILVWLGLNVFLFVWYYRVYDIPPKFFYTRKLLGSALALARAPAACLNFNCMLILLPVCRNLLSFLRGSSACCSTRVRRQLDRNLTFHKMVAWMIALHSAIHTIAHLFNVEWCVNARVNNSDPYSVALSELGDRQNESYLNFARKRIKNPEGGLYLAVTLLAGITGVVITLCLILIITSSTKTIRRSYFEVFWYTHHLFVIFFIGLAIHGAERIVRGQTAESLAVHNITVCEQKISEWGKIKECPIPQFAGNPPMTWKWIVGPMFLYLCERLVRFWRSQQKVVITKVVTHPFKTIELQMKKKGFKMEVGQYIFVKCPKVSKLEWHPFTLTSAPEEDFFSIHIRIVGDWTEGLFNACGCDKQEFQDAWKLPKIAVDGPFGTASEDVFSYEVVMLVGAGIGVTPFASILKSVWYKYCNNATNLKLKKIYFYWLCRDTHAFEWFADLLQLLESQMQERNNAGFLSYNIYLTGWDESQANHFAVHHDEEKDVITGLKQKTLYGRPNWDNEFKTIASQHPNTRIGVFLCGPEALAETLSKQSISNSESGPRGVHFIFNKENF

[9] = target: NADPH oxidase 4 (Homo sapiens) (UniProt Q9NPH5); assay: NOX4-dependent H2O2 signal modulators, primary screen, NOX inhibitor project, cell-based, HEK293-NOX4, tetracycline-induced, Amplex Red fluorescence (AID 1160); details: 45 min, higher = more signal, called active from +8 up or from −8 down
NADPH oxidase 4 (Homo sapiens), sequence (Q9NPH5 whole entry, looked up): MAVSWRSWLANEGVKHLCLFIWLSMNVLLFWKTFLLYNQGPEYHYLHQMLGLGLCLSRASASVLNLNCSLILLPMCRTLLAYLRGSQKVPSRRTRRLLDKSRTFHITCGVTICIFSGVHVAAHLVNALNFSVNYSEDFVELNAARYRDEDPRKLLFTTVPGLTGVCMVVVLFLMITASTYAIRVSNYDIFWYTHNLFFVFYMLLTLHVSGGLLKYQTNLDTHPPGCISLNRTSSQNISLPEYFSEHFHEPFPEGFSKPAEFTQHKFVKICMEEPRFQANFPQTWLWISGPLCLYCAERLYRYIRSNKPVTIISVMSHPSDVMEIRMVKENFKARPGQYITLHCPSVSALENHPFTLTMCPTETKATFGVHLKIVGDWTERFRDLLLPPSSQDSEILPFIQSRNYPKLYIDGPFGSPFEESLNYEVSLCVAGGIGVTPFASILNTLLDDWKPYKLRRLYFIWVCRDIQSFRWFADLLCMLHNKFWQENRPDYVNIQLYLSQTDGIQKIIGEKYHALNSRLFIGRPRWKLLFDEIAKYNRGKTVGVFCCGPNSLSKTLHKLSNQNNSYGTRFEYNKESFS

[10] = target: NADPH oxidase 5 (Homo sapiens) (UniProt Q96PH1); assay: NOX5-dependent H2O2 signal modulators, primary screen, NOX inhibitor project, cell-based, HEK293-NOX5, Amplex Red fluorescence (AID 1161); details: HEK293-NOX5, ionomycin, 45 min, higher = more signal
NADPH oxidase 5 (Homo sapiens), sequence (Q96PH1 whole entry, looked up): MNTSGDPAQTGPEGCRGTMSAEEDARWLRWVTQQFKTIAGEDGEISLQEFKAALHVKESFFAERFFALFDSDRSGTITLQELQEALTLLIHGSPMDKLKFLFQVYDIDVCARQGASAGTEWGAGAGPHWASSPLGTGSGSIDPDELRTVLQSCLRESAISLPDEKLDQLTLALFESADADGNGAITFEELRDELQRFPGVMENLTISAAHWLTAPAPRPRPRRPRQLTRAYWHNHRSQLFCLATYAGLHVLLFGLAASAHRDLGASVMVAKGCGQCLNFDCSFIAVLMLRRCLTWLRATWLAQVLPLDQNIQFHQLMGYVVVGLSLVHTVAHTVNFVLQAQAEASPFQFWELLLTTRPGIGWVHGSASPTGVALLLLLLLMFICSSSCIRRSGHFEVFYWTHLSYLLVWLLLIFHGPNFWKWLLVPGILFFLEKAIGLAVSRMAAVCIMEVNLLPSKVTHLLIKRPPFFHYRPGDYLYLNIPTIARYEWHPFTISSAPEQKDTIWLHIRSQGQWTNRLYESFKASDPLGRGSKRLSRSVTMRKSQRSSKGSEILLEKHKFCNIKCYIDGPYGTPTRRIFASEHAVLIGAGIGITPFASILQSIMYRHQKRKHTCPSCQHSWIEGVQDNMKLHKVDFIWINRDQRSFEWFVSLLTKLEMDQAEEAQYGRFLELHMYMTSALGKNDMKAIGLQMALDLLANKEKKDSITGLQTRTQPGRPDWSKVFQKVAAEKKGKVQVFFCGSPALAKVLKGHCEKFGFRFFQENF

Compound | z-score [1] | composite z-score [2] | z-score [3] | z-score [4] | z-score [5] | z-score [6] | z-score [7] | z-score [8] | z-score [9] | z-score [10]
C=C(COC)C(=O)CC[C@H](OC(C)=O)c1cccc(OCCO)c1 | 0.527 (inactive) | -0.393 | 4.14 (inactive) | -1.22 (inactive) | 1.88 (inactive) | -1.48 (inactive) | 2.19 | -1.66 (inactive) | -0.724 (inactive) | -1.46
COc1ccc([Si](C)(C)[C@@H]2[C@@H](CCn3cc([C@H](O)c4ccccc4)nn3)O[C@]3(C(=O)N(Cc4ccc(N5C(=O)c6cccc7cccc5c67)cc4)c4ccccc43)[C@H]2C)cc1 | 0.74 (inactive) | -0.14 | 1.23 (inactive) | -0.611 (inactive) | 0.957 (inactive) | -0.68 (inactive) | 1.11 | 0.584 (inactive) | 1.01 (inactive) | -0.539
CCOC(=O)C[C@H]1[C@H](OC(=O)c2ccc(-c3ccccc3)cc2)[C@@H](NC(=O)c2ccc3ccccc3c2)c2cc(OCCCO)ccc2N1C(=O)Cc1ccc(OC)cc1 | 0.107 (inactive) | -0.304 | 2.49 (inactive) | 0.927 (inactive) | 1.21 (inactive) | 0.263 (inactive) | 0.452 | -1.1 (inactive) | -0.0144 (inactive) | -1.47
COC(=O)[C@@]1(Cc2ccccc2)[C@H]2c3cc(C(=O)N(C)C)n(Cc4c(-c5ccccc5)noc4C)c3C[C@H]2CN1C(=O)c1ccccc1 | -2.11 (inactive) | 0.324 | 2.98 (inactive) | 1.2 (inactive) | 0.57 (inactive) | 1.11 (inactive) | -0.505 | 0.931 (inactive) | 1.32 (inactive) | 1.1
NC(=O)NCC#Cc1ccc2c(c1)[C@]1(C(=O)N2)[C@H](C(=O)NC[C@H](O)c2ccccc2)[C@H]2C(=O)O[C@H](c3ccccc3)[C@H](c3ccccc3)N2[C@@H]1c1ccc(O)cc1 | -0.765 (inactive) | -0.149 | 0.397 (inactive) | -0.0004 (inactive) | 2.63 (inactive) | -0.048 (inactive) | -0.0546 | 1.3 (inactive) | 0.02 (inactive) | 0.404
CC(=O)NCCCC[C@@H]1NC(=O)[C@H]2C[C@@H](C(=O)NCCCCCC[N+](C)(C)C)[C@@H](c3cccc(OCCO)c3)N2C1=O | 1.52 (inactive) | 0.147 | 2.86 (inactive) | -1.48 (inactive) | 0.657 (inactive) | -2.25 (inactive) | 0.778 | -0.329 (inactive) | 0.383 (inactive) | -0.465
CCOc1cc(C(O)C2C=CC3C(=O)N(c4ccccc4)C(=O)C3N2Nc2ccc([N+](=O)[O-])cc2)ccc1O (stereo not given) | -1.48 (inactive) | -0.0011 | 14.3 (active) | 1.52 (inactive) | 0.839 (inactive) | 0.557 (inactive) | -0.77 | -3.36 (inactive) | -4.89 (inactive) | -4.11
CCOC(=O)C[C@H]1[C@H](OC(=O)c2ccc(-c3ccccc3)cc2)[C@@H](NC(=O)Cc2ccc(OC)cc2)c2cc(OCCCO)ccc2N1C(=O)c1ccc2ccccc2n1 | -0.667 (inactive) | -0.231 | 2.63 (inactive) | 0.393 (inactive) | -0.619 (inactive) | 0.653 (inactive) | 1.3 | 0.377 (inactive) | 1.29 (inactive) | 1.73
C=CC[C@@H](OC(=O)Nc1ccc(OC)cc1)c1ccc(O)c2ccccc12 | 0.122 (inactive) | -0.0615 | 3.63 (inactive) | 0.661 (inactive) | -0.335 (inactive) | 0.279 (inactive) | 0.229 | -6.06 (inactive) | -1.69 (inactive) | -0.308
C[N+](C)(C)CCCCCCNC(=O)[C@H]1C[C@H]2C(=O)N3CCC[C@H]3C(=O)N2[C@H]1c1ccc(O)cc1 | 0.864 (inactive) | -0.0489 | 1.37 (inactive) | -0.948 (inactive) | -0.937 (inactive) | -1.44 (inactive) | 0.707 | -0.87 (inactive) | -1 (inactive) | -2.81
O=C1C2C=CC(C(O)c3ccc(F)cc3)N(Nc3ccccc3)C2C(=O)N1c1ccccc1 (stereo not given) | -0.789 (inactive) | 0.374 | 10.2 (active) | 2.02 (inactive) | 0.0089 (inactive) | 1.24 (inactive) | -0.931 | -1.77 (inactive) | -3.42 (inactive) | -1.96
COCCOC(=O)N1C(=O)[C@@]2(c3cc(C#CCNC(N)=O)ccc31)[C@H](c1ccc(O)cc1)N1[C@H](c3ccccc3)[C@H](c3ccccc3)OC(=O)[C@H]1[C@@H]2C(=O)NC[C@H](O)c1ccccc1 | -0.388 (inactive) | 0.101 | 1.3 (inactive) | 1.1 (inactive) | 0.205 (inactive) | 0.559 (inactive) | 0.155 | 1.01 (inactive) | 0.326 (inactive) | 0.253
N#Cc1ccc(NN2C(C(O)C3CCCCC3)C=CC3C(=O)N(c4ccccc4)C(=O)C32)cc1 (stereo not given) | -1.35 (inactive) | 0.545 | 13.2 (active) | 2.67 (inactive) | 3.79 (inactive) | 1.49 (inactive) | -0.911 | -2.02 (inactive) | -3.88 (inactive) | -3.01
